± gives the standard deviation of the averaged measurements. Whole data set: some 25,000 sequences, median “ln(normalized median fluorescence intensity)” near 8.6, cut for the highest 2% near 10. Only a selection was taken, and the highest values are over-represented in it overall.
system: PfAP2-EXP AP2 domain (GST-tagged); assay: gcPBM binding intensity (ln(normalized median fluorescence intensity)); higher = stronger DNA binding
Procedure, shortened: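 The highest Masliner-normalised natural-log median intensity across replicate spots of either probe orientation is reported as binding intensity. GST-tagged P. falciparum DNA-binding domains expressed in E. coli were applied for 1 h to an Agilent 4 × 180k array of primer-extended double-stranded 36-bp intergenic genomic probes plus negative controls, and bound protein was detected with Alexa488 anti-GST antibody and scanned at 488 nm.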

Sequence | gcPBM binding intensity (ln)
ATGTAGATATATATCTGTACGTATATGTAAATATTA [XGTACX_site1516] | 8.72 ± 0.35
GAGGTCTTTTTTAATGTGCACATATATATATATATA | 10.3 ± 0.25
TTATGTTCTTTAAAACCACACACCCCCCAACCCCCC [CACACA_site8742] | 10.9 ± 0.29
TCTTTCTTATATTTATATAATTATATTTATTTTATA [GTGCAC_negctrl_site300] | 8.74 ± 0.38
AGAATTATATACACAAGTACATAATGACATATATAT [XGTACX_site5617] | 8.42 ± 0.35
TACAATTTTTTAAATGCACACAAAAGGAATAAATAA [CACACA_site8075] | 8.78 ± 0.16
TTAATAAACCTTAGATGTACAGTTATATATAAAATA [XGTACX_site6681] | 8.54 ± 0.52
TTTTTAATAATCTCTCAAAATGTTCTTATATTTTAC [CACACA_negctrl_site1691] | 8.11 ± 0.26
ATATATATATATATATGTACGTATTCATAAACAACA [XGTACX_site4282] | 10.2 ± 0.6
AAAAAAATTTTAAAATGTACAAATTTTAATATATAT [XGTACX_site7628] | 8.55 ± 0.26
CACATATATACACATACACACACACCCATACACCCA [CACACA_site8505] | 8.77 ± 0.33
AATGAATAATTATTTTGTACATAATATTATATTTAT [XGTACX_site5350] | 8.34 ± 0.36
AAATATTTTTTAATTGTTCACTTGGTGGATCATTAA [CACACA_negctrl_site922] | 8.28 ± 0.28
GAAATGTGATAATATACACACACGCATATATATATA [CACACA_site4332] | 9.86 ± 0.3
AATGTACAAATACGTACACACATATATATATATATA [CACACA_site1542] | 10.1 ± 0.42
TTTAAGCGTTCACTGCTGCACTTTTATGTTGTGACC | 8.71 ± 0.51
TAAATATATTTATACACACACACCAAAGCAATAGAT [CACACA_site7393] | 9.12 ± 0.35
AAAAAACAAAAACACACACACACATATATATATATA [CACACA_site3654] | 9.94 ± 0.36
CAAACAATTAAACAAACACACATATACAAGTATATA [CACACA_site8639] | 8.38 ± 0.36
GAATATTAAACAAACACACACACATATATTTATATA [CACACA_site7563] | 8.63 ± 0.42
TATAAATATACACCCACACACATATATAAATAAATA [CACACA_site7717] | 8.93 ± 0.79
AATATATATATATATACACACACACCGATATATATA [CACACA_site8158] | 8.79 ± 0.33
TACACAAGGGGAAAAATATATATATATATATATATA [TGCATGCA_negctrl_site217] | 10.2 ± 0.57

Sequence | gcPBM binding intensity (ln)
TATATAGTAATTTATTCACACAATTGGCACACCTCA [CACACA_site4679] | 8.71 ± 0.35
TATATATATATATATGCATGCCATATGATATATATA [TGCATGCA_site109] | 10.3 ± 0.27
TATATTTCAGGGGGGAGTACAAATTTTTTTATATAA [XGTACX_site1600] | 10.9 ± 0.38
GTTTGTATGTCCAAATGTACATATGATTTTATGAAA [XGTACX_site6595] | 8.72 ± 0.28
TATTTCATATGAAGAAGTACTATTAATAATTTCCTT [XGTACX_site6587] | 8.3 ± 0.28
AAAAAAAATATACATACATGCATACATAAGTTTCTA [TGCATGCA_site998] | 8.49 ± 0.24
TGTTATATGTTCAAATGTACAAATCATATACATGTT [XGTACX_site3192] | 8.45 ± 0.38
TATAAAAGGAAACACACACACATATATATATATATA [CACACA_site939] | 10.2 ± 0.4
GCCATTAATTTATACACACACATTATGATTTTTTAT [CACACA_site754] | 8.86 ± 0.28
AAAACTTGTCAGAATGGACACACGAATTAAAGGCCT [CACACA_site1215] | 8.79 ± 0.52
TTTTATAAAGAACACAGACACACAAAGAAAGAACCA [CACACA_site4174] | 9.02 ± 0.6
TTTTAAAAAGATCATTAAAAAAAAAAAAAGAACAAA [CACACA_negctrl_site528] | 8.53 ± 0.41
TATATTATGACCACCACACACCTATACACATAACAT [CACACA_site7199] | 8.88 ± 0.43
ATATATATATTTGTATGTACATATATATATTCGTAT [XGTACX_site1640] | 9.23 ± 0.29
TATACATATTTGTATTGTACATAAACTAAATCTTCA [XGTACX_site610] | 8.21 ± 0.36
ATTTAGAAATATATTTGTACATATATATATATATAT [XGTACX_site7129] | 10.2 ± 0.35
AAAAAAAAAAAAAATACACACATATATATATATATA [CACACA_site85] | 10.1 ± 0.34
TTACACATACATATGTGGGAAAATATTGCTACATAT [CACACA_negctrl_site463] | 8.57 ± 0.49
AAAAAAAACGGACACACACACATACAAAATATATAT [CACACA_site4910] | 8.7 ± 0.38
AAATGGAGTTAATATTGTACATATATATATATATAT [XGTACX_site5452] | 10.3 ± 0.18
ATATTTAAATATATTTATATATATAAAAAAAAATAT [GTGCAC_negctrl_site312] | 8.56 ± 0.39
ATAAAAAAAAAAAATACACACATATATATATATATA [CACACA_site1709] | 10.1 ± 0.26
TCATAACAACTTTGTGTGCACATAAAACATGTATAT | 8.94 ± 0.3

Sequence | gcPBM binding intensity (ln)
CCAACATATATTATCACACACATATATATATATATA [CACACA_site2016] | 10.2 ± 0.22
TAACAAAACATAGATTGTACATATTATAAATGTATA [XGTACX_site1543] | 8.46 ± 0.38
TTTTTATTTATATGATACTTATATATATATATATAT [CACACA_negctrl_site462] | 10.2 ± 0.16
AGAATAAATAAATATTGTACATATAAAATATATATA [XGTACX_site896] | 8.39 ± 0.35
TCTTTATTATTCGCCACACACATATAAATATAAATA [CACACA_site7441] | 8.88 ± 0.38
ATATATATATATATATGTACATATTATTATTTTGAT [XGTACX_site4752] | 10.1 ± 0.38
AAAATACCCGGACACACACACATATATATATATATT [CACACA_site6137] | 8.83 ± 0.31
AGAGAAGAAAACAAAACACACACATATATCTTAATA [CACACA_site8699] | 8.63 ± 0.71
GTTTTTATCATATCATGTACGTATTTTATTTTTTTT [XGTACX_site8643] | 9.03 ± 0.32
AAAATATATATAAATGCATGCATAATGAAATATATA [TGCATGCA_site39] | 9.95 ± 0.21
AGGCACTTATAATAATGTACATAAATAAAAAGAAAA [XGTACX_site6037] | 8.81 ± 0.35
ATATATATATATGTCTGTACATAAAAAATAATAAAT [XGTACX_site3122] | 10 ± 0.36
TATATTTATAGACACACACACAAAAAAAAAAAAAAA [CACACA_site6818] | 8.37 ± 0.31
ATATATATATATATATGTACATATATATTGTTGATC [XGTACX_site8893] | 10.1 ± 0.26
GCATAACCTTTATATTGTACATATACCTTTATTGTT [XGTACX_site6046] | 9.16 ± 0.45
TATAAATAGATATATACACACTTGTGCAGAATATTA [CACACA_site7112] | 8.63 ± 0.25
TGTAATCTGGAGAAAAGTACACAGTATCTGGTAGCT [XGTACX_site2039] | 8.53 ± 0.34
TTATAATTTAATAAATGTACATAAATAATATACATA [XGTACX_site7271] | 8.26 ± 0.18
TGAAATGATATATAAACACACATATATAAATATGTA [CACACA_site7616] | 8.18 ± 0.42
ATATATATATATATATGTACATATATTTTTATTTAT [XGTACX_site3508] | 10.3 ± 0.26
TTCACTTTTTTTTTTTTTTTTTTTTTTTTTTTTATT [GTGCAC_negctrl_site350] | 8.07 ± 0.56
AAGAATATAATCTTCACACATATATATATATATATA [CACACA_site5927] | 10.2 ± 0.33
ATATATATATAATTATATAAAATATATCATATGTTA [XGTACX_negctrl_site47] | 9.37 ± 0.14

Sequence | gcPBM binding intensity (ln)
AAATGAATTATATAATATATATAAATAAATAAATAA [CACACA_negctrl_site359] | 8.46 ± 0.18
CATAAAATATAAAACACACACACATATATATATATA [CACACA_site223] | 10.2 ± 0.44
TTTTAATGAAAACACACACACACATATATATATATA [CACACA_site5295] | 10.3 ± 0.11
ATATATATATATATATGTACATATGTCAACTGTCTA [XGTACX_site8636] | 10.3
TATACAGATGGACACACACACATATATATATATATA [CACACA_site5272] | 10.2 ± 0.3
AATATATGGTTCCTTGATATTAAATTCAATTTAATG [CACACA_negctrl_site71] | 8.41 ± 0.52
ATTATAAATTAAAATACACACATATATACCTAATAT [CACACA_site5541] | 8.47 ± 0.4
TAATTTTTATGAAGAAGTACAAAATCTACTATCATA [XGTACX_site4985] | 7.99 ± 0.38
AAAAAAGAAAAAAAGTGTACAATATTTATTACATAT [XGTACX_site2277] | 8.08 ± 0.028
TAAATTAATAAACAAGTGCATATATATATATATATA | 10.2 ± 0.38
ATAAAAAGCTAAAAAGTGCAAAAAGTAAATATTTAA | 9 ± 0.44
GTTATATTTAAAATAGTGCAATAAAAATAATAATAT | 8.89 ± 0.2
GAAGGAATATACAATTGTACTTGGCAAAAAAAAAAA [XGTACX_site1884] | 8.74 ± 0.67
TATTATAGTATATATTGTACATATATATATTTTTTA [XGTACX_site8831] | 8.35 ± 0.37
ACATATAATATAAATTGTACATATAAATATATTATT [XGTACX_site4268] | 8.38 ± 0.32
GATATTACGTGTTTGGTATTTTTTGATGTTAATAGG [CACACA_negctrl_site105] | 8.8 ± 0.52
TATGTATAAAAATAATGTACAAAATATATTATATGT [XGTACX_site2794] | 8.69 ± 0.33
CATACACCCATACATACACACATACATATATATATA [CACACA_site8591] | 9.895 ± 0.064
ATAATATTAGTAAACACACTCAAATTATATATGATA [CACACA_site5721] | 8.28 ± 0.59
GATTATATTATATATTAAATATAAATATGTATTATA [TGCATGCA_negctrl_site66] | 8.04 ± 0.42
